From PubChem BioAssay AID1347418 (Sanford-Burnham Center for Chemical Genomics, 2020)
Out of some 1,300 compounds screened, about 750 (58%) were called active. The list shows a part of the results. Values without a mark were called inactive.

biological target: Sulfhydryl oxidase 1 (Homo sapiens) (UniProt O00391); test: QSOX1 enzyme inhibitors, primary screen, biochemical, ROS-Glo H2O2 luminescence, HTS (AID 1347418); settings: recombinant QSOX1, ROS-Glo H2O2 luminescence; at 12.5 µM; hits give high values; active = any value above zero
Sequence (O00391 whole entry, looked up): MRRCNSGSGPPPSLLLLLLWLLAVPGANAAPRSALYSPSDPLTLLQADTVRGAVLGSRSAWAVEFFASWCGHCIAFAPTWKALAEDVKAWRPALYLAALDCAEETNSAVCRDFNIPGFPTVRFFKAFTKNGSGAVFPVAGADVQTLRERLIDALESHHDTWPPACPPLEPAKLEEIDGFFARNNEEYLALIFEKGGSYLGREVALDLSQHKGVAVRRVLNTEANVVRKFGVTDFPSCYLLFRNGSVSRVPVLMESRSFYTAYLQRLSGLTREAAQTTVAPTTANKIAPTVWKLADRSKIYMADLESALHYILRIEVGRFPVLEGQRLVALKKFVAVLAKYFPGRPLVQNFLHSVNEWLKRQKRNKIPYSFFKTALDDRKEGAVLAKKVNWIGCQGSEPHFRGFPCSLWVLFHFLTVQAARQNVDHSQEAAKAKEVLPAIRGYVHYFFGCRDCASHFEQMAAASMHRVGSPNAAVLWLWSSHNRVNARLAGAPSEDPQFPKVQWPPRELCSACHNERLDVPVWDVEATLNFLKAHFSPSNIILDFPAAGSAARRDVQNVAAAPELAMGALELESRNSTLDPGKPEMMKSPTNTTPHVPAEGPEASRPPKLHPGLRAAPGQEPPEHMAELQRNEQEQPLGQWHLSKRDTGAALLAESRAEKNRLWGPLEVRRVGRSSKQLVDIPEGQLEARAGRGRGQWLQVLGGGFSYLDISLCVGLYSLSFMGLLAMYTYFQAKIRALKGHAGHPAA

Compound	inhibition
CC(C)NC[C@H](O)COc1cccc2[nH]ccc12	-0.8%
NC(=O)c1ncn([C@@H]2O[C@H](CO)[C@@H](O)[C@H]2O)c1O	-0.4%
O=C(O)c1cccnc1Nc1cccc(C(F)(F)F)c1	3.2% (active)
CN1CCc2cccc3c2C1Cc1ccc(O)c(O)c1-3 (stereo not drawn)	17.1% (active)
N[C@@H](Cc1ccc(O)c(O)c1)C(=O)O	9.8% (active)
CCCNCC(O)COc1ccccc1C(=O)CCc1ccccc1 (stereo not drawn)	-7.1%
CCN(CC)CCCCCCCCOC(=O)c1cc(OC)c(OC)c(OC)c1	6.2% (active)
O=c1[nH]cc(F)c(=O)[nH]1	0.8% (active)
O=C(O)c1cc2cc(F)ccc2[nH]1	6.8% (active)
O=C1NC(=O)/C(=C/c2ccc3c(c2)OC(F)(F)O3)S1	-1.5%
CCC(=O)N1CCN(C(=O)c2ccccc2)CC1	-5.7%
Oc1ccc(Cn2cc[nH]c2=S)cc1	5.9% (active)
CC1CC2C3CCC4=CC(=O)C=C[C@]4(C)[C@@]3(F)[C@@H](O)C[C@]2(C)[C@@]1(O)C(=O)CO (stereo partly drawn)	2.3% (active)
CN(C)CCOC(C)(c1ccccc1)c1ccccn1 (stereo not drawn)	-2.5%
CC[C@H](NC(=O)c1c(C)c(-c2ccccc2)nc2ccccc12)c1ccccc1	-2%
O=C(c1ccccc1)c1ccc2n1CCC2C(=O)O (stereo not drawn)	-5%
CC/C(=C(\c1ccccc1)c1ccc(OCCN(C)C)cc1)c1ccccc1	2.2% (active)
CN1CCN(c2nc3cc(C(F)(F)F)ccc3n3cccc23)CC1	6.5% (active)
O=C1CCC(c2ccc(-n3ccnc3)cc2)=NN1	6.6% (active)
CN1CCC[C@H]1c1cccnc1	-0.6%
O=C1OC(=O)C2C3CCC(O3)C12 (stereo not drawn)	-1.3%
O=C(O)c1cccnc1C(=O)O	-3%

Compound	inhibition
NS(=O)(=O)C1=[C+]C=[C+]c2c1c([N+](=O)[O-])cc1nc([O-])c([O-])nc21	-4.9%
Oc1ccc(/C=C/c2ccc(/C=C/c3ccc(O)cc3)c(Br)c2)cc1	1% (active)
C=C[C@H]1CN2CC[C@@H]1C[C@H]2[C@@H](O)c1ccnc2ccc(OC)cc12	-3%
c1ccc(-c2ccccn2)nc1	7.3% (active)
Cc1ccc(S(=O)(=O)NC(=O)NN2CCCCCC2)cc1	4.7% (active)
CCN(CC)CCOC(=O)c1cc(Cl)c(N)cc1OC	-5.7%
NCCS	3.5% (active)
CCC1(c2ccccc2)C(=O)NCNC1=O	2.4% (active)
COc1nc(C)nc(Cl)c1NC1=NCCN1	-8.3%
CN(C)CC[C@@H](c1ccc(Cl)cc1)c1ccccn1	0%
OC(CCN1CCCCC1)(c1ccccc1)C1CCCCC1 (stereo not drawn)	-2.5%
O=C1Cc2cc(CCN3CCN(c4nsc5ccccc45)CC3)c(Cl)cc2N1	8.8% (active)
CNC(=O)Oc1ccc2c(c1)[C@]1(C)CCN(C)[C@@H]1N2C	2.6% (active)
CC1=C(CC(=O)O)c2cc(F)ccc2/C1=C\c1ccc(S(C)(=O)=O)cc1	3.1% (active)
CN1CCC(=C2c3ccccc3C=Cc3ccccc32)CC1	2.2% (active)
Nc1ccc(CCNc2ncnc3c2ncn3C2OC(CO)C(O)C2O)cc1 (stereo not drawn)	4% (active)
N#C/C(=C\c1ccc(O)c(O)c1)C(=O)NCCc1ccccc1	28.3% (active)
CC(CCc1ccccc1)NCC(O)c1ccc(O)c(C(N)=O)c1 (stereo not drawn)	2.1% (active)
CN(C)CCCN1c2ccccc2Sc2ccc(Cl)cc21	39.2% (active)
CN1CCc2cc(O)c(O)cc2C(c2ccccc2)C1 (stereo not drawn)	14.7% (active)
Nc1nc(N)c(N=O)c(OCC2CCCCC2)n1	20.8% (active)
O=C1NC(=O)/C(=C/c2ccc3nccnc3c2)S1	4.5% (active)

Compound	inhibition
COc1cc2nc(N3CCN(C(=O)OCc4ccccc4)C(C(=O)NC(C)(C)C)C3)nc(N)c2cc1OC (stereo not drawn)	4.3% (active)
COc1ccccc1N1CCN(CCCCNC(=O)c2ccc3ccccc3c2)CC1	12.2% (active)
COC(=O)C(N)Cc1ccc(Cl)cc1 (stereo not drawn)	9.7% (active)
O=C(O)c1cc(=O)cc(C(=O)O)[nH]1	-2%
S=C(Nc1ccccc1)Nc1nccs1	-0.6%
CC(C)NCC(O)COc1cccc2[nH]ccc12 (stereo not drawn)	1.4% (active)
Cc1cccc(C#Cc2ccccc2)n1	2.9% (active)
N=c1nc(N2CCCCC2)cc(N)n1O	1% (active)
C=C1C(=O)O[C@@H]2[C@H]3O[C@]3(C)CCC=C(C)CC[C@@H]12	0.5% (active)
Cc1nn(-c2ccccc2)c(C)c1C=NN1CCN(Cc2ccccc2)CC1	5.8% (active)
CSC(=N)N	-7.4%
N[C@H](C(=O)O)[C@H]1C[C@@H]1C(=O)O	0.2% (active)
CN(C)S(=O)(=O)c1ccc2c(c1)/C(=C/c1cc3c([nH]1)CCCC3)C(=O)N2	-4.7%
CN(C)CC[C@@H](c1ccc(Br)cc1)c1ccccn1	7.7% (active)
CCC1(O)CC2CN(CCc3c([nH]c4ccccc34)[C@@](C(=O)OC)(c3cc4c(cc3OC)N(C=O)C3[C@]45CCN4CC=C[C@@](CC)([C@@H](OC(C)=O)[C@]3(O)C(=O)OC)[C@H]45)C2)C1 (stereo partly drawn)	-0.2%
CCCCCCCCc1ccc(-c2ccc(C(=O)O)cc2)cc1	-5.7%
NC(N)=NCCCCN=C(N)N	7.2% (active)
Nc1ncnc2c1ncn2C1CCCC1	-9.6%
NC(=O)CC[C@H](N)C(=O)O	2.8% (active)
CC(C)CC(NP(=O)(O)O[C@@H]1O[C@@H](C)[C@H](O)[C@@H](O)[C@H]1O)C(=O)NC(Cc1c[nH]c2ccccc12)C(=O)O (stereo partly drawn)	4.6% (active)
O=C(c1cc(O)c(O)c([N+](=O)[O-])c1)c1ccccc1F	14.2% (active)
Nc1nc(OCc2ccccc2)c2[nH]cnc2n1	2% (active)

Compound	inhibition
CC1=C(C)C(=O)C(CCCCC#CCCCC#CCO)=C(C)C1=O	5.7% (active)
NC/C=C/C(=O)O	-2.4%
Nc1nc(OCC2CCCCC2)c2[nH]cnc2n1	0%
O=C1CCc2cc(OCCCCc3nnnn3C3CCCCC3)ccc2N1	1.5% (active)
CN(CC[C@@H](Oc1ccc(C(F)(F)F)cc1)c1ccccc1)CC(=O)O	6.8% (active)
NCCc1cnc[nH]1	-5%
NCCCCCC(=O)O	5% (active)
CC(C)Cc1ccc(C(C)C(=O)O)cc1 (stereo not drawn)	5.8% (active)
N[C@@H](CCCC(=O)O)C(=O)O	6.7% (active)
Nc1cc(Cl)c(NC2=NCCN2)c(Cl)c1	-2.8%
CCN(CC)C(C)CN1c2ccccc2Sc2ccccc21 (stereo not drawn)	50.6% (active)
O=S(=O)(c1cccc2c(I)cccc12)N1CCCNCC1	8.3% (active)
C[C@@H](NCCc1ccc(O)cc1)[C@@H](O)c1ccc(O)cc1	3.9% (active)
COc1ccccc1OCCNCC(O)COc1cccc2[nH]c3ccccc3c12 (stereo not drawn)	1.9% (active)
Cn1cnc2c(NCc3ccccc3)nc(NCCO)nc21	1.3% (active)
OC1(c2ccc(Cl)cc2)CCN(Cc2c[nH]c3ccccc23)CC1	-1.5%
O=C(O)Cc1ccc(O)c(O)c1	5.6% (active)
N[C@@H](CCC(=O)N[C@H](CSN=O)C(=O)NCC(=O)O)C(=O)O	-4.8%
CCc1cccc(N(C)C(N)=Nc2cccc3ccccc23)c1	8.7% (active)
C=CCn1c(=O)c2c(nc(-c3ccc(S(=O)(=O)O)cc3)n2C)n(C)c1=O	-0.9%
C/C(=C\c1ccc(C(=O)O)cc1)c1ccc2c(c1)C(C)(C)CCC2(C)C	1.8% (active)
Cc1cc(C(C)(C)C)c(O)c(C)c1CC1=NCCN1	-1.4%

Compound	inhibition
OCCN1CCN(CCCN2c3ccccc3Sc3ccc(C(F)(F)F)cc32)CC1	43.6% (active)
c1ccc2c(c1)CCCC2C1=NCCN1 (stereo not drawn)	-3.7%
Oc1cc2c(cc1O)C(c1ccccc1)CNCC2 (stereo not drawn)	5.7% (active)
CC(/C=C/c1cccc(Oc2ccc(F)cc2)c1)N(O)C(N)=O (stereo not drawn)	2.4% (active)
CCn1c(=O)[nH]c2cc(Cl)c(Cl)cc21	-5.4%
Cn1c(=O)c2c(ncn2C)n(C)c1=O	-0.6%
CC1=C(C(=O)O)N2C(=O)[C@@H](NC(=O)C(N)C3=CCC=CC3)[C@H]2SC1 (stereo partly drawn)	-1.3%
O=C1CCC(N2C(=O)c3ccccc3C2=O)C(=O)N1 (stereo not drawn)	-1.8%
NC(N)=NCCC[C@H](N)C(=O)O	6% (active)
Nc1ncnc2c1nc(Br)n2C1OC2COP(=O)(O)O[C@@H]2C1O (stereo partly drawn)	-1.8%
NC(=O)c1ccc2[nH]ccc2c1	0.6% (active)
CC1=C(/C=C/C(C)=C/C=C/C(C)=C/C(=O)Nc2ccc(O)cc2)C(C)(C)CCC1	1.8% (active)
O=c1[nH]c(=O)c2nc3ccccc3nc2[nH]1	8% (active)
O=c1[nH]c(=O)n([C@H]2C[C@H](O)[C@@H](CO)O2)cc1/C=C/Br	-4%
CN=c1nc(-c2ccccc2)n(-c2ccccc2)s1	-4.5%
O=C(c1ccc(OCCCc2cnc[nH]2)cc1)C1CC1	-3.2%
CC(C)(C)NCC(O)COc1cccc2[nH]c(=O)[nH]c12 (stereo not drawn)	0.2% (active)
O=C(O)[C@H]1NCCC[C@H]1C(=O)O	-0.4%
CCCCCCCC/C=C\CCCCCCCC(=O)NCCO	6.9% (active)
O=P(O)(O)C(Cl)(Cl)P(=O)(O)O	5.2% (active)
